This is a sample that favours compounds with a hit; in the whole collection about 19% have one here.
ELG1 repair inh = ELG1-dependent DNA repair inhibition | AID 504467 | HEK293T ELG1-luciferase reporter, luminescence, 16 h; DNA damage induced by 5-fluorouridine | Potency, µM (highest dose often 46.1 µM), without a hit: top-dose activity change, negative = inhibition, hits mostly inhibitors | actives 2.3% (n = 330,000); further: potency means the concentration at half of the fitted maximal effect; nearly all actives have a fitted effect of over 55% in size
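Overnight (16 hr) co-exposure of 2,000 cells/well to 5-fluorouridine and compound at 37 °C preceded detection. Luciferase was quantified via ONE-Glo luminescence; loss of signal denotes inhibition.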
TDP1 cell noCPT = qHTS for Inhibitors of human tyrosyl-DNA phosphodiesterase 1 (TDP1): qHTS in cells in absence of CPT; AID 686978, 2013; DT40 Tdp1-/- hTDP1 cells, no CPT, ATP luminescence, 48 h; Potency, µM (highest dose often 46.2 µM), for inactives: at the top dose activity change, negative = growth inhibition, actives largely listed as inhibitors; actives 15% (n = 420,000); further: potency means the concentration at half of the fitted maximal effect; nearly all actives have a fitted effect of over 55% in size
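A cellular qHTS used chicken DT40 cells lacking endogenous Tdp1 but carrying stably transfected human TDP1. Compounds were applied without camptothecin, and cell growth kinetics were judged by ATP-dependent luminescence after ≥48 hr.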
HT1080 IDH1KD tx = HT-1080 IDH1 knockdown cell toxicity (counter line) | actives 2% (n = 360,000) | HT-1080 IDH1 knockdown viability, ATP luminescence, 48 h | Potency, µM (doses to about 46.1 µM), inactives show top-dose activity, negative = toxicity, hits mostly cytotoxic;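 further: potency means the concentration at half of the fitted maximal effect; 0% = DMSO wells and -100% = cell-free medium wells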
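IDH1KD HT-1080 cells, 750/well, RPMI + 5% FBS; compound pinned after 2 h settling; 48 h, 37 °C; CellTiter-Glo luminescence; % activity normalised to DMSO and no-cell wells; curves fitted, classed by r2 and efficacy.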
TDP1 cell CPT = growth inhibition of DT40 Tdp1-/-;hTDP1 cells with camptothecin (screen for TDP1 inhibitors) | Potency, µM (series often up to 46.2 µM), inactives show at the top dose activity change, negative = growth inhibition, most hits filed as inhibitors | actives 12% (n = 420,000) | chicken DT40 Tdp1-/-;hTDP1 cells + 20 nM CPT, ATP luminescence, 48 h; further: potency means the concentration at half of the fitted maximal effect; nearly all actives have a fitted effect of over 55% in size
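Chicken DT40 Tdp1-/- cells complemented with human TDP1, 400 cells/well, exposed to compounds plus 20 nM camptothecin for at least 48 h at 37 C; viability read as ATP content by CellTiter-Glo luminescence.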
IL-1B inflam inh = inflammasome signaling inhibition, IL-1 beta readout; THP-1 LPS/ATP IL-1B secretion, AlphaLISA, 16 h; stronger effect = lower value; activity change, % at 57.5 µM; actives 4.7% (n = 360,000); AID 743279; in the data active means activity change below about -50%; inconclusive means mostly about -30% to -49%
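Secreted IL-1B measured by AlphaLISA bead assay after 16 h compound exposure of THP-1 cells; compounds (final up to 57.5 uM) added 1 h before LPS (250 ng/mL) and ATP (1.25 mM) stimulation; lower signal means less secretion.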
HT1080NT lethal = kills 2HG-producing HT-1080-NT fibrosarcoma cells; HT-1080-NT fibrosarcoma viability, CellTiter-Glo ATP luminescence, 48 h; Potency, µM (highest dose often 46.1 µM), inactives show top-dose activity, negative = less viability, usual class: cytotoxic; actives 1.6% (n = 360,000); AID 686970;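 further: NT is the 2HG producing partner of a matched IDH1 knockdown line; potency means the concentration at half of the fitted maximal effect; 0% = DMSO-treated cells and -100% = media-only wells without cells; nearly all actives have a fitted effect of over 55% in size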
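Viability by CellTiter-Glo luminescence after 48 h compound exposure at 37C of HT-1080-NT cells (750/well, RPMI, 5% FBS). % activity scaled between DMSO wells and medium-only wells, then curve-fitted and categorized by curve class.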
Active calls of the source: *; ! = a repeat was not active; [ ] = dose if it differs, or a comment. Unless noted, the call rests on the fitted dose curve; in most records, active means well fitted curve in the direction sought with a large enough effect; inconclusive means small, poorly fitted or top-dose-only effect, or another doubt; inactive means no such curve, though single readings can be large; an effect the other way counts as inactive or inconclusive. Unless noted, on the % scale 0 is the no-effect control and ±100 the full control effect.

COc1ccc(C2=NOC(Cn3nc(C(=O)NCc4cccc(C(F)(F)F)c4)cc3-c3ccccc3)C2)cc1 (stereo not given) was read as ELG1 repair inh -26.2%, TDP1 cell noCPT inconclusive, HT1080 IDH1KD tx -4.3%, TDP1 cell CPT 18.4µM*, IL-1B inflam inh -5.9 and HT1080NT lethal -1.9%.
Screening CCCNC(=O)CN1C(=O)c2cccnc2Sc2ccccc21 returned TDP1 cell noCPT 1.9% and TDP1 cell CPT 6.3%.
Screening COc1ccc(NC(=O)c2c(-c3ccc(C)cc3)nnc3ccccc23)cc1Cl returned TDP1 cell noCPT -13.5% and TDP1 cell CPT 5.5%.
CCOC(=O)c1sc(N2C(=O)c3oc4ccc(F)cc4c(=O)c3C2c2cccc(OC)c2)nc1C (stereo not given) was read as TDP1 cell noCPT -9.7% and TDP1 cell CPT -9.6%.
Screening NC1=NC(=O)C(Cc2ccc(OC(F)(F)F)cc2)S1 (stereo not given) returned ELG1 repair inh 5.4%, TDP1 cell noCPT 4.7%, HT1080 IDH1KD tx 0.8%, TDP1 cell CPT -15.7%, IL-1B inflam inh -9.7 and HT1080NT lethal 1.4%.
Screening COc1nc(NCCc2ccc(OC)c(OC)c2)nc(Nc2ccccc2)n1 returned ELG1 repair inh inconclusive, TDP1 cell noCPT inconclusive, HT1080 IDH1KD tx -4.8%, TDP1 cell CPT 14.6µM*, IL-1B inflam inh -81.2* and HT1080NT lethal -1.8%.
`COc1cccc(C2c3c(oc4ccccc4c3=O)C(=O)N2CCCN2CCOCC2)c1OC` (stereo not given) gave TDP1 cell noCPT 6.6%, HT1080 IDH1KD tx 17.0%, TDP1 cell CPT 0.2%, IL-1B inflam inh 11.2 and HT1080NT lethal -0.4%.
`N#Cc1ccccc1C[C@H](N)C(=O)NC[C@H]1O[C@@H](n2ccc(N)nc2=O)[C@H](O)[C@@H]1O` gave TDP1 cell noCPT -16.5%, HT1080 IDH1KD tx 4.6%, TDP1 cell CPT 9.1%, IL-1B inflam inh -19.9 and HT1080NT lethal 14.7%.
O=C(CSc1nnc2ccccn12)Nc1cccc(-c2nc3ccccc3s2)c1 was read as ELG1 repair inh inconclusive, TDP1 cell noCPT -30.0%, HT1080 IDH1KD tx 9.3%, TDP1 cell CPT -23.9%, IL-1B inflam inh 24.8 and HT1080NT lethal 12.2%.
For CCOC(=O)N1CCN(C(=O)COC(=O)CN(C)S(=O)(=O)c2ccc(NC(C)=O)cc2)CC1 the results were ELG1 repair inh 2.2%, TDP1 cell noCPT 5.0%, HT1080 IDH1KD tx 9.0%, TDP1 cell CPT 3.4%, IL-1B inflam inh 12.6 and HT1080NT lethal 12.6%.
Screening O=C(CSc1ncccc1-c1nc2ccccc2[nH]1)N1CCN(c2ccccc2F)CC1 returned ELG1 repair inh inconclusive, TDP1 cell noCPT inconclusive, HT1080 IDH1KD tx -17.7%, TDP1 cell CPT 16.4µM*, IL-1B inflam inh -22.8 and HT1080NT lethal -13.8%.
Screening Cc1cccc(NC(=O)CCc2ccc(N3C(N)=NC(N)=NC3(C)C)cc2)c1 returned TDP1 cell noCPT 0.366µM*, HT1080 IDH1KD tx 0.461µM*, TDP1 cell CPT 0.326µM*, IL-1B inflam inh 4.7 and HT1080NT lethal 1.03µM*.
Screening COC(=O)c1ccccc1N=Nc1c(N)[nH][nH]c1=O returned ELG1 repair inh -6.2%, TDP1 cell noCPT inconclusive, HT1080 IDH1KD tx -9.0%, TDP1 cell CPT inconclusive, IL-1B inflam inh -15.1 and HT1080NT lethal 2.3%.
For Cc1cc(NC(=O)CSc2nc3ccccc3[nH]2)n(-c2ccccc2)n1 the results were ELG1 repair inh inconclusive, TDP1 cell noCPT inconclusive, HT1080 IDH1KD tx -10.8%, TDP1 cell CPT inconclusive, IL-1B inflam inh 0.0 and HT1080NT lethal -0.7%.
Screening Cc1ccc(CNS(=O)(=O)c2c(C(=O)N3CCCCCC3)c(C)n(C)c2C)cc1 returned ELG1 repair inh -3.0%, TDP1 cell noCPT -0.5%, HT1080 IDH1KD tx 12.7%, TDP1 cell CPT -9.6%, IL-1B inflam inh -23.3 and HT1080NT lethal 1.5%.
COc1cc2c(cc1OC)C(c1cccs1)N(C(=S)NC(C)C)CC2 (stereo not given) was read as ELG1 repair inh -21.6%, TDP1 cell noCPT 14.6µM*, HT1080 IDH1KD tx -10.6%, TDP1 cell CPT inconclusive, IL-1B inflam inh -26.6 and HT1080NT lethal inconclusive.
For COc1cccc(-n2nnc3c(=O)n(C/C=C/c4ccccc4)cnc32)c1 the results were ELG1 repair inh 2.7%, TDP1 cell noCPT -29.4%, HT1080 IDH1KD tx -0.3%, TDP1 cell CPT -24.5%, IL-1B inflam inh 5.1 and HT1080NT lethal -6.6%.
CCc1c(C#N)c(SCCC(=O)Nc2ccc(F)cc2)nc2c1C(=O)CC(C)(C)C2 was read as ELG1 repair inh inconclusive, TDP1 cell noCPT inconclusive, HT1080 IDH1KD tx inconclusive, TDP1 cell CPT 16.4µM*, IL-1B inflam inh -29.5 and HT1080NT lethal inconclusive.
C[C@H](c1ccccc1)N1C[C@@H](COCc2ccccc2)Oc2cc(N3CCC[C@H]3CO)ccc2S1(=O)=O was read as TDP1 cell noCPT 18.4µM*, HT1080 IDH1KD tx inconclusive, TDP1 cell CPT inconclusive, IL-1B inflam inh -13.9 and HT1080NT lethal inconclusive.
COc1ccc(-c2c(C#N)c(N)nc3c2c(=O)n(C)c(=O)n3C)cc1 was read as ELG1 repair inh inconclusive, TDP1 cell noCPT 13µM*, HT1080 IDH1KD tx 3.6%, TDP1 cell CPT inconclusive, IL-1B inflam inh 12.8 and HT1080NT lethal -4.2%.
For CCS(=O)(=O)C1=NN2C(=N)/C(=C\c3ccc(OCCOc4cccc(OC)c4)c(OC)c3)C(=O)N=C2S1 the results were ELG1 repair inh 3.5%, TDP1 cell noCPT 14.9%, HT1080 IDH1KD tx -0.5%, TDP1 cell CPT -17.5%, IL-1B inflam inh 18.5 and HT1080NT lethal -6.3%.
For C=CCN1C(=O)c2ccccc2NC1c1ccc(Br)s1 (stereo not given) the results were ELG1 repair inh -8.5%, TDP1 cell noCPT inconclusive, HT1080 IDH1KD tx 12.0%, TDP1 cell CPT -22.8%, IL-1B inflam inh -20.4 and HT1080NT lethal 8.3%.
Screening CCOc1ccc(-c2nc(S(=O)(=O)c3ccccc3)c(NC)o2)cc1 returned ELG1 repair inh 0.0%, TDP1 cell noCPT -0.4%, HT1080 IDH1KD tx 17.6%, TDP1 cell CPT 14.1%, IL-1B inflam inh 5.0 and HT1080NT lethal -8.3%.
For CC(O)Cc1nsc(NC(=O)c2ccc(Br)o2)n1 (stereo not given) the results were ELG1 repair inh 6.5%, TDP1 cell noCPT 2.31µM*, HT1080 IDH1KD tx 2.3%, TDP1 cell CPT 4.11µM*, IL-1B inflam inh 7.0 and HT1080NT lethal 4.3%.
`Cc1cccc(/C=C2/S/C(=N/N=C3\CC4CCC3(C)C4(C)C)NC2=O)c1` (stereo not given) gave ELG1 repair inh -22.0%, TDP1 cell noCPT 20.6µM*, HT1080 IDH1KD tx -2.1%[9.24 µM], TDP1 cell CPT inconclusive, IL-1B inflam inh inconclusive and HT1080NT lethal -2.5%.
Screening CCN1CCN(C(=O)c2ccc3c(c2)N(Cc2cccc(Cl)c2)C(=O)c2ccccc2S3=O)CC1 (stereo not given) returned TDP1 cell noCPT 20.6µM* and TDP1 cell CPT inconclusive.

Assay outcomes from PubChem.
